The list is not random: actives were taken first. Their share in the collection is about 2.3%.
CHRM1 agonist: human M1 muscarinic receptor agonists, primary screen, Fluo-8 calcium fluorescence, CHO-K1 cells, HTS; CHO-K1 hM1, agonist mode; 0% DMSO, 100% acetylcholine EC100; activation, % at 3 µM; Muscarinic acetylcholine receptor M1 (Homo sapiens), P11229; hit rate 0.33% among 360,000;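 active means activation above the run's mean compound activation plus 3 SD, cut at about 16% in these data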;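 further: peak over basal fluorescence ratio within a 140 s kinetic read after compound addition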
Target sequence (P11229 whole entry, looked up): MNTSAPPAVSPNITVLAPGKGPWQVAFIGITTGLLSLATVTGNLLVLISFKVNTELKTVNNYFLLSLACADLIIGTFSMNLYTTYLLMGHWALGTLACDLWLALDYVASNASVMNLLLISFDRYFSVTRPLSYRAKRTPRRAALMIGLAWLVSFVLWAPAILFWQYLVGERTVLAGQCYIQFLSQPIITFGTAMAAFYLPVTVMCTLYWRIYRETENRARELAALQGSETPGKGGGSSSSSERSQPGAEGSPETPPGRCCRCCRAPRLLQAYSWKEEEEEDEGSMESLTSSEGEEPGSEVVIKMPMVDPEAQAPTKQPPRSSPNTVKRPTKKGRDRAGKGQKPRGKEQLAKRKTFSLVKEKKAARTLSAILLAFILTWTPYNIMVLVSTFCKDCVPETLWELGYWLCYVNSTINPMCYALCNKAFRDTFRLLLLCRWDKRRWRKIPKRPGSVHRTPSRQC
CHRM1 PAM: human M1 muscarinic receptor positive allosteric modulators, primary screen, CHO-K1 cells, Fluo-8 calcium fluorescence, 1536-well. CHO-K1 hM1, ACh EC20; 0% = ACh EC20, 100% = maximal ACh. activation, % at 3 µM. hit rate 0.088% among 360,000; in the data active means activation above about 19%, passing the limit was not always enough
CHO-K1 Ca ag: counter-screen for M1 agonists: effect in parental CHO-K1 cells. Fluo-8 calcium fluorescence; scaled to maximal ATP response, vehicle zero. hit rate 0.48% among 360,000. activation, % at 3 µM; in the data active means activation above about 15%;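 further: untransfected CHO-K1 host cells lacking M1 receptor as counterscreen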
CHRM1 antagonist: human M1 muscarinic receptor antagonists, primary screen, CHO-K1 cells, Fluo-8 calcium fluorescence, 1536-well; Muscarinic acetylcholine receptor M1 (Homo sapiens), P11229; CHO-K1 hM1, ACh EC80 antagonist; inhibition, % at 3 µM; hit rate 1.3% among 360,000;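 active means percent inhibition above its own plate's cutoff, namely the mean of that plate's compound wells plus 3 SD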;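 further: peak over basal fluorescence ratio during 140 s after agonist addition; 0% = ACh EC80 plus DMSO and 100% = DMSO alone without agonist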
M1 PAM parental: nonselective calcium activators in parental CHO-K1 cells, primary screen, counter-screen for M1 PAM project, cell-based, Fluo-8 calcium fluorescence, full deck, 1536-well; ATP EC20; 0% at ATP EC20, 100% at ATP max; activation, % at 3 µM; hit rate 0.02% among 360,000; AID 602247, 2012;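 active means activation above the run cutoff, the mean activation of all test compounds plus 3 SD, cut at about 40% in these data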;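 further: peak over basal fluorescence ratio in a 140 s read after ATP addition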
CHO-K1 Ca antag: counter-screen for M1 antagonists: effect in parental CHO-K1 cells; hit rate 0.6% among 360,000; inhibition, % at 3 µM; ATP-induced calcium, Fluo-8 fluorescence;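 active means inhibition above a per-plate cutoff, the plate's mean sample inhibition plus 3 SD, cut at about 24% in these data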;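 further: 0% = DMSO plus EC80 ATP and 100% = DMSO alone without ATP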
The depositor's hits bear a star.

N#C/C(=C\c1ccc(N2CCCCC2)o1)C(=O)Nc1cccc(Br)c1 was read as CHRM1 agonist 68*, CHRM1 PAM -23, CHO-K1 Ca ag 54*, CHRM1 antagonist 66*, M1 PAM parental -14 and CHO-K1 Ca antag 58*.
Screening CCCCCCCCCn1c2c(c(=N)c3c1CCC3)CCC2 returned CHRM1 agonist -1, CHRM1 PAM -9, CHO-K1 Ca ag 5, CHRM1 antagonist 31*, M1 PAM parental 11 and CHO-K1 Ca antag 18.
For CCCCNC(=S)N(C)/N=C/c1ccc(OCC(=O)Nc2c(C)cc(C)cc2C)c(OC)c1 the results were CHRM1 agonist -1, CHRM1 PAM 3, CHO-K1 Ca ag -1, CHRM1 antagonist -7, M1 PAM parental -4 and CHO-K1 Ca antag 5.
For CC1(C)CC(=O)C2=C(C1)Nc1ccccc1[S@]2=O the results were CHRM1 agonist -1, CHRM1 PAM -2, CHO-K1 Ca ag 2, CHRM1 antagonist 3, M1 PAM parental -6 and CHO-K1 Ca antag -2.
`COc1cccc(C(c2nnnn2C2CCCC2)N2CCN(C/C=C/c3ccccc3)CC2)c1OC` (centres undefined) gave CHRM1 agonist -6, CHRM1 PAM -25, CHO-K1 Ca ag 0, CHRM1 antagonist 54*, M1 PAM parental 16 and CHO-K1 Ca antag -15.
Screening C/C(=N\N1CCN(c2ccccc2)CC1)c1ccccc1O returned CHRM1 agonist -3, CHRM1 PAM 1, CHO-K1 Ca ag 1, CHRM1 antagonist 3, M1 PAM parental 12 and CHO-K1 Ca antag -4.
Screening Cc1c(NC(=O)c2ccc(S(=O)(=O)N3CC(C)OC(C)C3)cc2)c(=O)n(-c2ccccc2)n1C (centres undefined) returned CHRM1 agonist -12, CHRM1 PAM 12, CHO-K1 Ca ag 12, CHRM1 antagonist -6, M1 PAM parental -8 and CHO-K1 Ca antag 32*.
Screening CCc1cc(C(=O)N2CCCc3ccccc32)sc1C returned CHRM1 agonist -6, CHRM1 PAM 0, CHO-K1 Ca ag -1, CHRM1 antagonist 4, M1 PAM parental 5 and CHO-K1 Ca antag -12.
Screening O=C1CCN2C=Nc3cccc4ccc1c2c34 returned CHRM1 agonist 25*, CHRM1 PAM -3, CHO-K1 Ca ag 18*, CHRM1 antagonist -13, M1 PAM parental -8 and CHO-K1 Ca antag -2.
`O=C(N/N=C/c1cc2ccccc2[nH]1)c1ccccc1Cl` gave CHRM1 agonist 1, CHRM1 PAM -1, CHO-K1 Ca ag 2, CHRM1 antagonist 6, M1 PAM parental 17 and CHO-K1 Ca antag -16.
For O=C(Nc1ncccc1O)c1cccc(S(=O)(=O)N2CCCC2)c1 the results were CHRM1 agonist 1, CHRM1 PAM 10, CHO-K1 Ca ag 0, CHRM1 antagonist -16, M1 PAM parental -12 and CHO-K1 Ca antag 26*.
For CC(C)(C)C(=O)OCc1ccc(C2=CC(=O)CC(C)(C)C2=O)cc1 the results were CHRM1 agonist 1, CHRM1 PAM -5, CHO-K1 Ca ag 2, CHRM1 antagonist 2, M1 PAM parental 0 and CHO-K1 Ca antag -6.
For CCOCCCNC(=O)C1c2ccccc2Oc2ccccc21 the results were CHRM1 agonist -6, CHRM1 PAM 5, CHO-K1 Ca ag 1, CHRM1 antagonist -10, M1 PAM parental 20 and CHO-K1 Ca antag -13.
`COC(=O)c1ccc(Cn2cnc3c(sc4nc(N5CCOCC5)c5c(c43)CCCC5)c2=O)o1` gave CHRM1 agonist -7, CHRM1 PAM -5, CHO-K1 Ca ag 1, CHRM1 antagonist 16, M1 PAM parental 19 and CHO-K1 Ca antag -8.
CC(C)(C)CC(C)(C)NCC(O)COc1ccc2c(c1)CCC2 (centres undefined) was read as CHRM1 agonist -3, CHRM1 PAM -24, CHO-K1 Ca ag 3, CHRM1 antagonist 49*, M1 PAM parental 13 and CHO-K1 Ca antag 2.
For CCOC(=O)c1sc(-c2ccc(OC)cc2)cc1N the results were CHRM1 agonist 4, CHRM1 PAM 8, CHO-K1 Ca ag 0, CHRM1 antagonist -2, M1 PAM parental -6 and CHO-K1 Ca antag 28*.
